From PubChem BioAssay
Pin1 inh – human Pin1 inhibition | Q13526 | Pin1 FP peptide displacement, HiFluor488, 10 min | Potency, µM (doses to about 115 µM), most hits filed as inhibitors | 390,000 compounds, 0.009% hits; active means well fitted inhibition curve with a large enough effect in the polarisation, with a control signal flat, not every such curve was filed as active; inconclusive means small, poorly fitted or top-dose-only effect, or effect the other way, or a change in a side signal; inactive means no such curve, though single readings can be large or run the other way; the % refers to the polarisation
FEN1 inh – blocks human flap endonuclease 1 | Recombinant FEN1 flap cleavage, fluorescence, 15 min | Potency, µM (series often up to 114 µM), usual class: inhibitors | P39748 | 390,000 compounds, 0.35% hits; further: nearly all actives have a fitted effect of over 65% in size
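Quantitative HTS format: each compound was titrated, incubated with 10 nM nuclease for 15 min at room temperature, then challenged with flap substrate at 50 nM final. Signal change over 15 min gave concentration–effect curves.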
PI5P4Ka inh – inhibitors of human PI5P4K alpha; PI5P4Kalpha enzyme, ADP-Glo luminescence, 60 min; stronger effect = lower value; max response, %; 330,000 compounds, 1.2% hits; AID 652105; active means max response of -50% or lower; inconclusive means between -30% and -50%; inactive means -30% or higher; further: value at the top dose of about 77 µM
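Enzyme plus substrate dispensed, test compounds pinned in, then ATP (5 microM final) added. After 60 min at RT, ADP-Glo reagent 1 for 45 min and reagent 2 for 30 min preceded luminescence imaging.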
GRP78 ERSR act – ER stress response induction in glioma. U87-MG GRP78 promoter luciferase reporter, 16 h. Potency, µM, actives largely listed as activators. 420,000 compounds, 0.02% hits. AID 602332; further: series mostly up to about 76 µM; nearly all actives have a fitted effect of over 35% in size
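Stably transfected U87-MG glioma cells carrying a GRP78-based luciferase sensor; 16 h compound incubation. Luminescence end-point read 10 min after Bright-Glo addition at room temperature.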
WRN helicase inh – WRN helicase (human) inhibition | AID 651768 | Potency, µM (highest dose often 114 µM), actives largely listed as inhibitors | 360,000 compounds, 0.46% hits | WRN helicase unwinding, fluorescent forked duplex, kinetic | Q14191; further: nearly all actives have a fitted effect of over 55% in size
Target sequence (Q14191 whole entry, looked up): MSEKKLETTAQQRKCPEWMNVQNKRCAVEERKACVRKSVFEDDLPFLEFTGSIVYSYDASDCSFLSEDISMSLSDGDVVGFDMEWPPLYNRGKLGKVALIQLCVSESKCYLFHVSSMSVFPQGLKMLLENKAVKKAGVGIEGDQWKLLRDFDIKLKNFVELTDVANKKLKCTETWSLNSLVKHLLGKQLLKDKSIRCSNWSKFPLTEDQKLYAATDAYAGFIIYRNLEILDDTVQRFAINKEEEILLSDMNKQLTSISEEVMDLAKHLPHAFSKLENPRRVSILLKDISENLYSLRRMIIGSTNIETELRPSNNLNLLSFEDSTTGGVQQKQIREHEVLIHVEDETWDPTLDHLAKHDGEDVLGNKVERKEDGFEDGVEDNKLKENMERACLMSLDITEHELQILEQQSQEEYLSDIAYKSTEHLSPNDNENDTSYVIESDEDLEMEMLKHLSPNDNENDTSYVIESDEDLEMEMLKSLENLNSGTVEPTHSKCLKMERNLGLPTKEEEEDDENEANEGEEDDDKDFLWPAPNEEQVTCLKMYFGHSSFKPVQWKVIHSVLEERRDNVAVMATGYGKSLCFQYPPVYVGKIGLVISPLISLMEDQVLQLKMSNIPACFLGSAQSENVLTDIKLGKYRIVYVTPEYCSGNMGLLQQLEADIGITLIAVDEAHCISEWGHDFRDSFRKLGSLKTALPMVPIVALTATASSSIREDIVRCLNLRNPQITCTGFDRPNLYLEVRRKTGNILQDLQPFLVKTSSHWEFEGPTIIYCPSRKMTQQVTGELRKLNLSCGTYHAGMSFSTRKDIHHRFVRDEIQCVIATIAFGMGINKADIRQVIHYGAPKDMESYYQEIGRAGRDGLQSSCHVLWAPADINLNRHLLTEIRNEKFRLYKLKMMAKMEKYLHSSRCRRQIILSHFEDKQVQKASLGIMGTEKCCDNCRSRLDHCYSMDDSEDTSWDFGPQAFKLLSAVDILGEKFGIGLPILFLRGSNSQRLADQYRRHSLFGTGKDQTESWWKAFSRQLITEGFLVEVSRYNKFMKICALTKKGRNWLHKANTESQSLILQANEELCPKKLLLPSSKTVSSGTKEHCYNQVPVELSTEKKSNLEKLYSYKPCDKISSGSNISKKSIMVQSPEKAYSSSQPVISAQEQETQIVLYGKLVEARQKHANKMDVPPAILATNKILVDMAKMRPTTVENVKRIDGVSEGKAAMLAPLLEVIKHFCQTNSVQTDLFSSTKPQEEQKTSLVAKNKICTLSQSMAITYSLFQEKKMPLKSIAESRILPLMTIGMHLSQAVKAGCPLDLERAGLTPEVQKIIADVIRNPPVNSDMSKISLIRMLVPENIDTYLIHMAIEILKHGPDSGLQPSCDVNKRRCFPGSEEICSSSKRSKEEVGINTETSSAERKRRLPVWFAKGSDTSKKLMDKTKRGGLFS
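Kinetic fluorescence helicase assay: unwinding of a quenched forked DNA duplex (100 nM final) with 2 mM ATP final raises red fluorescence (525/598 nm). Compounds sat 15 min at room temperature with 20 nM WRN beforehand.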
Tb PGK inh – blocks T. brucei phosphoglycerate kinase; 380,000 compounds, 0.043% hits; P07378; Potency, µM (top dose mostly 57.5 µM), usual class: inhibitors; AID 602233; PGK/GAPDH coupled, Kinase-Glo luminescence, 60 min; further: nearly all actives have a fitted effect of over 60% in size
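Recombinant glycosomal PGK reaction used 1,3-bisphosphoglycerate generated in-well by GAPDH (100nM final) in 100mM TEA pH 7.6, 5mM MgCl2, 0.01% Tween-20. After 60 minutes at room temperature, ATP was read by Kinase-Glo Plus luminescence end-point.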
Hits are given with their value; [ ] = remark or other dose. Most compounds without a hit are left out; they make up all but 1.3% or so of the library. Unless noted, the call rests on the fitted dose curve; in most records, active means well fitted curve in the direction sought with a large enough effect; inconclusive means small, poorly fitted or top-dose-only effect, or another doubt; inactive means no such curve, though single readings can be large; an effect the other way counts as inactive or inconclusive.

For C/C(=N\Nc1cccc2ccccc12)c1c(O)n(Cc2ccccc2)c(=O)[nH]c1=O the results were Pin1 inh inconclusive, FEN1 inh inactive, PI5P4Ka inh -55, GRP78 ERSR act inactive, WRN helicase inh inactive and Tb PGK inh inactive.
Screening COc1ccc(N2C(=O)/C(=C/C=C/c3ccccc3[N+](=O)[O-])C(=O)NC2=S)cc1 returned FEN1 inh inconclusive, PI5P4Ka inh -91, GRP78 ERSR act inactive, WRN helicase inh 25µM and Tb PGK inh inactive.
`CCN(CC)S(=O)(=O)c1ccc2c(c1)c(=O)c(C(=O)NCc1ccccc1OC)cn2C` gave Pin1 inh inactive, FEN1 inh inactive, GRP78 ERSR act inactive and Tb PGK inh inactive.
COc1ccccc1/C=C1\C(=O)NC(=S)N(c2ccccc2)C1=O was read as Pin1 inh inactive, FEN1 inh inactive, PI5P4Ka inh -55, GRP78 ERSR act inactive, WRN helicase inh inactive and Tb PGK inh inactive.
`COc1cc2c(c3oc4cccc(O)c4c(=O)c13)C1C=CO[C@@H]1O2` (some centres not stated) gave GRP78 ERSR act inactive.
For C[CH2][Hg][S]c1ccccc1C(=O)O the results were Pin1 inh inactive, FEN1 inh 22µM, PI5P4Ka inh inactive, GRP78 ERSR act inactive, WRN helicase inh inactive[11.6 µM] and Tb PGK inh inactive.
COc1nn(CSP(=S)(OC)OC)c(=O)s1 was read as GRP78 ERSR act inactive.
`COc1ccc(Cn2c(O)c(/C=N/NC(=O)c3ccccc3)c(=O)[nH]c2=O)cc1` gave Pin1 inh inactive, FEN1 inh inconclusive, PI5P4Ka inh inconclusive, GRP78 ERSR act inactive, WRN helicase inh inactive and Tb PGK inh inactive.
`O=C1NC(=O)N(c2ccccc2)C(=O)/C1=C/c1ccc(Sc2ccccc2)o1` gave Pin1 inh inactive, FEN1 inh inactive, GRP78 ERSR act inactive, WRN helicase inh 45µM and Tb PGK inh inactive.
`O=C1NC(=O)C(=Cc2ccc(Cl)cc2)C(=O)N1` gave PI5P4Ka inh inconclusive and WRN helicase inh inactive.
`CC(=O)C1C(N2CC2)CC2C3CC=C4CC(O)CCC4(C)C3CCC21C` (configuration not stated) gave Pin1 inh inactive, FEN1 inh inconclusive, PI5P4Ka inh inactive, GRP78 ERSR act inactive, WRN helicase inh inactive and Tb PGK inh inactive.
`CC1(C)CC/C(=C\c2ccc(Cl)cc2)C1(O)Cn1cncn1` (configuration not stated) gave GRP78 ERSR act inactive.
For Cc1ccc(/C=C2\C(=O)NC(=O)N(CC3CCCO3)C2=O)s1 (configuration not stated) the results were Pin1 inh inactive, FEN1 inh inconclusive, PI5P4Ka inh inconclusive, GRP78 ERSR act inactive, WRN helicase inh inactive and Tb PGK inh inactive.
`Cc1cccn2c(=O)cc(COc3cccc(NC(=O)COc4ccc(F)cc4)c3)nc12` gave Pin1 inh inactive, FEN1 inh inactive, GRP78 ERSR act inactive and Tb PGK inh inactive.
`CC1(O)CCC2C3CCC4=CC(=O)CCC4(C)C3(F)C(O)CC21C` (configuration not stated) gave GRP78 ERSR act inactive.
For O=C1NC(=O)C(=Cc2ccc(Oc3ccc([N+](=O)[O-])cc3)cc2)C(=O)N1 the results were Pin1 inh inactive, FEN1 inh inactive, PI5P4Ka inh -58, GRP78 ERSR act inactive, WRN helicase inh 25µM and Tb PGK inh inactive.
`COc1ccc(/C=C/C=C2C(=O)NC(=S)NC2=O)cc1` gave Pin1 inh inactive, FEN1 inh inconclusive, PI5P4Ka inh -50, GRP78 ERSR act inactive, WRN helicase inh 45µM and Tb PGK inh inactive.
COc1ccc(N2C(=O)/C(=C/c3cccs3)C(=O)NC2=S)cc1 was read as Pin1 inh inconclusive, FEN1 inh inactive, PI5P4Ka inh -96, GRP78 ERSR act inactive, WRN helicase inh 45µM and Tb PGK inh inactive.
CCN(CC)S(=O)(=O)c1ccc(NN=C(C#N)C#N)cc1 was read as Pin1 inh inactive, FEN1 inh inactive, PI5P4Ka inh -58, GRP78 ERSR act inactive, WRN helicase inh inactive and Tb PGK inh inactive.
`COc1cc(/C=C/C(=O)c2c(O)n(CCc3ccccc3)c(=O)[nH]c2=O)ccc1O` gave Pin1 inh inconclusive, FEN1 inh inconclusive, PI5P4Ka inh -65, GRP78 ERSR act inactive, WRN helicase inh inactive and Tb PGK inh inactive.
`O=C1NC(=O)C(=Cc2ccc(N3CCN(C(=O)c4ccccc4)CC3)c([N+](=O)[O-])c2)C(=O)N1` gave Pin1 inh inactive, FEN1 inh inactive, PI5P4Ka inh -62, GRP78 ERSR act inactive, WRN helicase inh inconclusive and Tb PGK inh inactive.
For C=C/C(=C/C(=O)C[C@H](C)C[C@@H](C)CC[C@H](O)[C@H](C)C(=O)C[C@@H](O)[C@H](C)[C@@H](C)OC(=O)C[C@@H](O)C1=C(C)C(=O)OC1=O)CC the results were GRP78 ERSR act inactive.
Screening COc1ccc(Cn2c(O)c(/C=N/NC(=O)c3ccccc3O)c(=O)[nH]c2=O)cc1 returned Pin1 inh inactive, FEN1 inh inconclusive, PI5P4Ka inh inactive, GRP78 ERSR act inconclusive, WRN helicase inh inactive and Tb PGK inh inactive.
Screening O=C1NC(=O)C(=Cc2cc([N+](=O)[O-])ccc2N2CCCCC2)C(=O)N1 returned Pin1 inh inactive, FEN1 inh inactive, PI5P4Ka inh inactive, GRP78 ERSR act inactive, WRN helicase inh inactive and Tb PGK inh inactive.
CCCSP(=S)(OCC)Oc1ccc(Cl)cc1Cl (configuration not stated) was read as GRP78 ERSR act inactive.
For CCN1/C(=C\C=C\C2=[N+](CC)c3ccccc3C2(C)C)C(C)(C)c2ccccc21 the results were Pin1 inh inconclusive, FEN1 inh 45µM, PI5P4Ka inh inconclusive, GRP78 ERSR act inactive, WRN helicase inh 45µM and Tb PGK inh inconclusive.
`NC(=O)C1CCN(/C=C2\C(=O)NC(=O)N(Cc3ccco3)C2=O)CC1` gave Pin1 inh inactive, FEN1 inh inconclusive, PI5P4Ka inh -61, GRP78 ERSR act inactive, WRN helicase inh inconclusive and Tb PGK inh inconclusive.
`COc1ccc(CCN)cc1O` gave Pin1 inh inactive, FEN1 inh inactive, PI5P4Ka inh inactive, GRP78 ERSR act inactive, WRN helicase inh inactive and Tb PGK inh inactive.
`Cc1cccc(N2C(=O)NC(=O)/C(=C\c3cnc(-c4ccccc4)nc3)C2=O)c1` gave Pin1 inh inconclusive, FEN1 inh inactive, PI5P4Ka inh -51, GRP78 ERSR act inactive, WRN helicase inh inconclusive and Tb PGK inh inactive.
